Our source for the outcome and AC50 values is PubChem BioAssay (EPA / NIEHS).

The structures appear in SMILES notation. Inconclusive results are not listed. Calls of active or inactive are those of the source. How the source made its calls, unless noted: active means hit-call score of the fitted dose curve at least 0.9, where 1 is the maximum; inactive means score below 0.9.

Assay [1] addresses human Vitamin D Receptor (VDR), VDR (gene 7421) (UniProt P11473). Put plainly: ATG_VDR_TRANS: Attagene TRANS-FACTORIAL HepG2 Assay for human Vitamin D Receptor (VDR) (AID 2283022; active means hit-call score of the fitted dose curve at least 0.9, where 1 is the maximum). In outline:
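HepG2 cells were transiently transfected with GAL4-UAS reporter units and a chimeric VDR-Gal4 construct, then dosed for 24 hours. Reporter mRNA was quantified by RT-PCR, fluorescent labeling, HpaI digestion and capillary electrophoresis; gain of signal analysed vs DMSO.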

Assay [2] can be described thus: BSK_3C_SRB: Viability Assessment in the BioMAP Diversity Plus: 3C Assay (AID 2283023).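 Further: fitted both ways against DMSO so a hit may be signal rise or drop.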 As to conditions: primary human endothelial cells (HUVEC). In a few lines:
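Human umbilical vein endothelial cells in the 3C system, treated 24 h. Total protein measured by 0.1% sulforhodamine B staining after 10% TCA fixation, read at 560 nm; bidirectional fit versus DMSO.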

Read-out in assay [3]: Matrix Metallopeptidase 1 (MMP1), MMP1 (gene 4312)
Nature of the assay: BSK_BE3C_MMP1: BioMAP Diversity Plus: BE3C Assay for Matrix Metallopeptidase 1 (MMP1) Biomarker Activity (AID 2283024). To be noted: primary human bronchial epithelial cells; actives raise or lower the signal. In outline:
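MMP1 signal, measured by ELISA after a 24 h chemical exposure of human primary bronchial epithelial cells, is analysed with bidirectional fitting using DMSO as negative control.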

Assay [4] in a line: BSK_3C_Vis: BioMAP Diversity Plus: 3C Assay for Morphology Visualization (AID 2283025).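 Further: fitted both ways so gain or loss versus DMSO counts.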 As to conditions: primary human endothelial cells (HUVEC). In a few lines:
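Morphology read by light microscopy serves as a background control for the multiplexed 3C assay in human umbilical vein endothelial cells, taken 24 h after dosing, with DMSO as the negative control and bidirectional curve fitting.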

Read-out in assay [5]: Pselectin, SELP (gene 6403)
Nature of the assay: BSK_4H_Pselectin: BioMAP Diversity Plus: 4H Assay for Pselectin Biomarker Activity (AID 2283026). To be noted: primary human endothelial cells (HUVEC); actives raise or lower the signal. In a few lines: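 Endothelial primary cells (human umbilical vein) are dosed, incubated 24 h, and assayed for surface P-selectin by ELISA; responses in either direction are fitted relative to the DMSO negative control.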

Assay [6] in a line: BSK_4H_SRB: Viability Assessment in the BioMAP Diversity Plus: 4H Assay (AID 2283027).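 Further: cells exposed to compound for 24 h before staining.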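 On AC50: curves fitted both ways versus DMSO so AC50 may be loss or gain.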 As to conditions: primary human endothelial cells (HUVEC). In a few lines:
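Cytotoxicity read-out in primary human endothelial cells: after 24 h compound exposure, cells were TCA-fixed (10%), stained with 0.1% SRB and absorbance taken at 560 nm. Values fitted in both directions relative to DMSO.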

Assay [7] is described as follows: BSK_BE3C_SRB: Viability Assessment in the BioMAP Diversity Plus: BE3C Assay (AID 2283028).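 On AC50: fitted both ways so AC50 may mark signal gain or loss versus DMSO.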 As to conditions: primary human bronchial epithelial cells. In outline: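 Human bronchial epithelial primary cells in confluent culture, 24 h after chemical dosing; total protein by 0.1% SRB staining after 10% TCA fixation, read at 560 nm. Bidirectional fitting versus DMSO baseline.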

Read-out in assay [8]: Thrombomodulin, THBD (gene 7056)
Nature of the assay: BSK_3C_Thrombomodulin: BioMAP Diversity Plus: 3C Assay for Thrombomodulin Biomarker Activity (AID 2283029). To be noted: primary human endothelial cells (HUVEC); actives raise or lower the signal. In outline: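 Endothelial cells from umbilical vein are dosed with test chemical and incubated 24 h. Thrombomodulin is then quantified by ELISA, with DMSO serving as negative control and activity baseline.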

Read-out in assay [9]: Urokinase-type plasminogen activator receptor (uPAR), PLAUR (gene 5329)
Put plainly: BSK_4H_uPAR: BioMAP Diversity Plus: 4H Assay for Urokinase-type plasminogen activator receptor (uPAR) Biomarker Activity (AID 2283030). As to conditions: primary human endothelial cells (HUVEC); actives raise or lower the signal. In outline: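 Human umbilical vein endothelial cells in the 4H system, 24 h after chemical dosing. Cell-surface uPAR measured by ELISA, fitted in both directions versus DMSO; cytotoxicity checked by SRB total protein in parallel cultures.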

Read-out in assay [10]: Vascular endothelial growth factor receptor 2 (Homo sapiens) (UniProt P35968)
Put plainly: BSK_4H_VEGFRII: BioMAP Diversity Plus: 4H Assay for Vascular endothelial growth factor receptor 2 (VEGFR2) Biomarker Activity (AID 2283031). To be noted: primary human endothelial cells (HUVEC); actives raise or lower the signal. In a few lines: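 Primary human umbilical vein endothelial cells (4H system), 24 h exposure; cell-surface VEGFR2 measured by ELISA. Bidirectional fitting versus DMSO; cytotoxicity checked in parallel by SRB total-protein staining.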

human Vitamin D Receptor (VDR), VDR (gene 7421), sequence (P11473 whole entry, looked up, the tested form may be a part): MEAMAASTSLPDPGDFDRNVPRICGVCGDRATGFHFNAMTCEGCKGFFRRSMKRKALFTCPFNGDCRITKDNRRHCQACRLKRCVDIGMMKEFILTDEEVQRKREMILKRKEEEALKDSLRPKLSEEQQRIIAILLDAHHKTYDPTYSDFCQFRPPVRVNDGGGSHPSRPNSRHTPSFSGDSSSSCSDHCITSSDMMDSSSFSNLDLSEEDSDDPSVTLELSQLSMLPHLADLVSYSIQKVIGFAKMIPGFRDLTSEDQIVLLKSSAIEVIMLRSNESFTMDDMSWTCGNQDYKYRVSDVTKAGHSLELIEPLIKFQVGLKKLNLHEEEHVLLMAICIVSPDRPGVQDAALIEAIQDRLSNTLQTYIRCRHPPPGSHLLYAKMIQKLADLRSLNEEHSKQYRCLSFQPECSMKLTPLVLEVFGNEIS

In general, AC50 refers to the concentration giving half of the maximal activity seen. For the compound `O=CCCCC=O`, the compound was classed as inactive in [1], in assay [3], in assay [4], in [6], in assay [7] and in assay [8]. The result in assay [9] and in [10] was inactive. The figures for the AC50 in [2] and in [5] were 31.7 µM (active) and 30.7 µM (active), respectively.

As for `CO[C@H]1/C=C/O[C@@]2(C)Oc3c(C)c(O)c4c(O)c(c(/C=N/N5CCN(C)CC5)c(O)c4c3C2=O)NC(=O)/C(C)=C\C=C\[C@H](C)[C@H](O)[C@@H](C)[C@@H](O)[C@@H](C)[C@H](OC(C)=O)[C@@H]1C`, the result in assay [1], in [2], in [3], in [4], in assay [5] and in [6] was inactive. Besides, the outcome in assay [7], in [8], in assay [9] and in [10] was inactive.

In the case of `CC(C)(C)c1cc(/C=C2\SC(N)=NC2=O)cc(C(C)(C)C)c1O`, the AC50 in [2] was 29.1 µM (active); in assay [4], 16.3 µM (active); in assay [5], 13.3 µM (active); in assay [6], 28.7 µM (active); in assay [9] it was 36.7 µM (active). Moreover, the outcome in assay [3], in assay [7] and in assay [8] was inactive.

On to `CCCCCCCCCCCO`, for which the results for the half-maximal activity concentration (AC50) in [1] and in assay [2] were 159 µM (active) and 31.3 µM (active), respectively. For the same compound, the result in assay [3], in [4], in [5], in assay [6], in assay [7] and in assay [8] was inactive. The result in [9] and in [10] was inactive.

Turning to `COc1cc(C(=O)NC2CCN(C)CC2)ccc1Nc1ncc2c(n1)N(C1CCCC1)CC(F)(F)C(=O)N2C`, the call in assay [1], in assay [8] and in [10] was inactive. Also, the AC50 was 18.6 µM (active) in assay [2]; 7.76 µM (active) in assay [3]; 18.6 µM (active) in [4]; 3.57 µM (active) in assay [5]; 13.5 µM (active) in assay [6]; 28.2 µM (active) in [7]. The AC50 in assay [9] was 7.45 µM (active).

As to `CC1=CC(=O)/C(=C(/C)O)C(=O)O1`, the result in assay [1], in assay [2], in [3], in [4], in [5] and in [6] was inactive. Further, the outcome in assay [7], in assay [8], in [9] and in assay [10] was inactive.

On to `CCCCCCCCOc1ccc(C(=O)c2ccccc2)c(O)c1`, for which the result in assay [1], in assay [3], in assay [4], in assay [5], in [6] and in [7] was inactive. In addition, the outcome in [9] and in assay [10] was inactive. In addition, the AC50 in assay [2] is 28.7 µM (active); in [8], 7.71 µM (active).

As to `CCN(CC)C(=O)c1cc(S(=O)(=O)Cc2ccccc2)c(N2CCC(c3ccccc3)CC2)cc1N(CC)CCN(C)C`, the AC50 in assay [2] is 5.18 µM (active); in [4] it was 6.48 µM (active); in assay [5], 7.87 µM (active); in assay [6], 19.2 µM (active); in [7] it was 11 µM (active); in [8], 4.43 µM (active). In assay [9], the concentration at half-maximal activity (AC50) is 19.8 µM (active). Also, the outcome in assay [10] was inactive.

Regarding `O=C(O)c1ccccc1C(=O)OCc1ccccc1`, the outcome in assay [2], in assay [3], in [4], in assay [5], in [6] and in assay [7] was inactive. Also, the result in [8], in assay [9] and in assay [10] was inactive.

With `Cc1c2ccccc2c(C)c2c1ccc1ccccc12`, the concentration at half-maximal activity (AC50) was 13.4 µM (active) in assay [2]; 20 µM (active) in assay [3]; 13.7 µM (active) in [4]; 14.7 µM (active) in assay [5]; 18.8 µM (active) in assay [6]; 14 µM (active) in assay [9]. Further, the outcome in assay [7] and in assay [8] was inactive.

Consider `CC(=O)N1CCN(c2ccc(OC[C@H]3CO[C@](Cn4ccnc4)(c4ccc(Cl)cc4Cl)O3)cc2)CC1`, for which the compound was called inactive in assay [1], in assay [3], in assay [7], in assay [8] and in [10]. The concentration at half-maximal activity (AC50) in [2] is 29.1 µM (active); in assay [4], 37.5 µM (active); in assay [5], 14.8 µM (active); in assay [6] it was 29.6 µM (active); in [9], 32.9 µM (active).

On to `C[C@]12CC[C@@H]3c4ccc(O)cc4CC[C@H]3[C@@H]1CCC2=O`, for which the outcome in [2], in assay [4], in assay [5], in assay [6], in [7] and in [8] was inactive. In addition, the outcome in [9] and in assay [10] was inactive. The AC50 in assay [3] was 3.97 µM (active).

Consider `O=C1c2ccccc2C(=O)N1CCc1noc(-c2ccc(CN3CCCCCC3)s2)n1`, for which the outcome in [2], in [3], in assay [4], in [6], in assay [7] and in assay [8] was inactive. Besides, the AC50 in assay [5] is 17.8 µM (active); in assay [9] it was 22.8 µM (active).

`CN1C(=O)CC[C@H]1c1cccnc1`: the result in assay [2], in assay [3], in assay [4], in [5], in [6] and in assay [7] was inactive. The result in assay [8], in assay [9] and in [10] was inactive.

In the case of `Cc1cc2c(cc1C(F)(F)F)N(C(=O)Nc1ccc(Oc3cccnc3C)nc1)CC2`, the result in [2], in assay [3], in assay [6] and in assay [9] was inactive. Moreover, the AC50 in assay [4] is 36.6 µM (active); in [5], 8.67 µM (active); in [7], 15.8 µM (active); in assay [8], 5.4 µM (active).

On to `CC(O)CC(C)(C)O` (stereo not given), for which the compound was classed as inactive in [1], in [2], in [3], in assay [4], in assay [5] and in [6]. In addition, the result in assay [7], in assay [8], in assay [9] and in [10] was inactive.

On to `NCc1cccc(C2CCN(C(=O)c3ccc(C#Cc4ccccc4F)o3)CC2)c1`, for which the result in assay [1] and in [10] was inactive. Further, the AC50 in assay [2] is 11 µM (active); in [3], 28.2 µM (active); in [4], 13.3 µM (active); in assay [5] it was 13.3 µM (active); in assay [6] it was 15.1 µM (active); in [7], 15.4 µM (active). In addition, the AC50 was 12.7 µM (active) in assay [8] and 23.2 µM (active) in [9].

Turning to `CN1C(=O)N(c2ccccc2Br)Cc2cnc(Nc3ccc4c(c3)OCC(CO)O4)nc21` (stereo not given), the half-maximal activity concentration (AC50) in assay [2] was 20 µM (active); in assay [3] it was 7.24 µM (active); in assay [4], 20.7 µM (active); in assay [5], 6.75 µM (active); in [6], 2.02 µM (active); in [7], 28.1 µM (active). Moreover, the AC50 in [9] is 3.51 µM (active). Besides, the outcome in assay [8] and in assay [10] was inactive.

On to `O=C1O[C@H]([C@@H](O)CO)C(O)=C1O`, for which the result in assay [2], in assay [3], in assay [4], in [5], in assay [6] and in [7] was inactive. For the same compound, the result in [8], in assay [9] and in assay [10] was inactive.
